Data: PubChem BioAssay (NCI)
Compounds without any hit were thinned out: in the full panel of roughly 83,000, 20% have a hit.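 How to read the values: 0–100, growth inhibition (40 = 60% inhibited); 0, no net growth; -100 to 0, cell death (-40 = 40% of starting cells died; -100 = all dead).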 Unmarked numbers belong to inactive results. The source made the active and inactive calls. The calls were made as follows: active = growth percent below 10; inactive = the rest.

What was measured:
Experiment in all cases: NCI-60 one-dose screen, 48 h (100 = growth as untreated, 0 = no growth, -100 = all killed)
Conditions in all cases: 10 µM unless noted
DU-145 prostate = test system: DU-145 prostate
K-562 leukemia = test system: K-562 leukemia
MALME-3M melanoma = test system: MALME-3M melanoma
MDA-MB-231 breast = test system: MDA-MB-231 breast
RXF 393 renal = test system: RXF 393 renal
SF-268 CNS = test system: SF-268 CNS
SF-295 CNS = test system: SF-295 CNS
SF-539 CNS = test system: SF-539 CNS
UACC-257 melanoma = test system: UACC-257 melanoma
M14 melanoma = test system: M14 melanoma
HCT-15 colon = test system: HCT-15 colon
HT29 colon = test system: HT29 colon
SNB-75 CNS = test system: SNB-75 CNS
SNB-19 CNS = test system: SNB-19 CNS
U251 CNS = test system: U251 CNS
PC-3 prostate = test system: PC-3 prostate
SK-MEL-5 melanoma = test system: SK-MEL-5 melanoma
UACC-62 melanoma = test system: UACC-62 melanoma
LOX IMVI melanoma = test system: LOX IMVI melanoma
SK-MEL-28 melanoma = test system: SK-MEL-28 melanoma

SMILES	growth (DU-145 prostate)	growth (K-562 leukemia)	growth (MALME-3M melanoma)	growth (MDA-MB-231 breast)	growth (RXF 393 renal)	growth (SF-268 CNS)	growth (SF-295 CNS)	growth (SF-539 CNS)	growth (UACC-257 melanoma)	growth (M14 melanoma)	growth (HCT-15 colon)	growth (HT29 colon)	growth (SNB-75 CNS)	growth (SNB-19 CNS)	growth (U251 CNS)	growth (PC-3 prostate)	growth (SK-MEL-5 melanoma)	growth (UACC-62 melanoma)	growth (LOX IMVI melanoma)	growth (SK-MEL-28 melanoma)
COc1ccc(OC)c(/C=C2\Oc3cc(O)ccc3C2=O)c1	77.5%	93.2%	76%	103%	80.5%	87.3%	98.6%	95.4%	103%	73.2%	75%	100%	88.6%	95.5%	89.5%	95.5%	92.4%	89%	88.6%	88.5%
COc1cc(CNCCCN2C(=O)c3ccc4c5c(ccc(c35)C2=O)C(=O)N(CCCNCc2cc(OC)c(OC)c(OC)c2)C4=O)cc(OC)c1OC	-95.6% (active)	7.69% (active)	-87.1% (active)	-17.5% (active)	-95.3% (active)	-31.8% (active)	-50.3% (active)	-86.9% (active)	-93% (active)	-89.8% (active)	-29.4% (active)	-47.6% (active)	-97.2% (active)	-92.3% (active)	-74.5% (active)	-54.8% (active)	-99.7% (active)	-90.2% (active)	-85.6% (active)	-91.7% (active)
COc1ccc(-c2[nH]ncc2Nc2cc(OC)c(OC)c(OC)c2)cc1	46.5%	57.2%	44.1%	53.3%	20.5%	53.1%	13%	1.83% (active)	66.5%	31.1%	32.2%	26.2%	44.6%	34.6%	31.1%	33.6%	-11.3% (active)	27.4%	46.1%	67.2%
CCN1C(=O)C2(Nc3ccccc3S2)c2cc(C)ccc21 (stereo not given)	101%	108%	84.1%	105%	93.7%	98.2%	101%	94.4%	101%	92.6%	101%	107%	76.2%	107%	97.5%	89%	95.1%	102%	103%	105%
COC(=O)c1c2c(c(C)[n+]([O-])c1C)C(=O)C=C(NCc1ccc(F)cc1)C2=O	-90.6% (active)	1.64% (active)	-97.8% (active)	-29.3% (active)	-22.2% (active)	-1.99% (active)	-80% (active)	-91.2% (active)	-87.2% (active)	-69.3% (active)	-60.5% (active)	2.67% (active)	-92% (active)	-66.5% (active)	-23.1% (active)	2.62% (active)	-96.8% (active)	-81.7% (active)	-47.1% (active)	6.43% (active)
CCCCCCCC/C=C\CCCCCCCCOc1cccc(CC(=O)NCC[N+]2(C)CCCCC2)c1	84.5%	46.2%	79.1%	71.2%	-2.16% (active)	61.6%	87.5%	99.1%	98.5%	84.4%	102%	27%	50.7%	56.7%	51.6%	22.1%	89.4%	70.1%	74.5%	98.7%
O=c1oc2ccccc2cc1-c1csc(N=Nc2c(O)[nH]c3ccc(Br)cc23)n1	109%	111%	99%	95.6%	115%	101%	101%	99.5%	97.3%	105%	105%	109%	86.2%	95.8%	103%	102%	96.5%	95%	99.9%	101%
O=C1Nc2ccc(Cl)cc2/C1=N/N=C(c1ccccc1)c1ccccc1	103%	93.3%	87.9%	75.6%	109%	97.8%	92.6%	97%	98.5%	102%	87.2%	98.3%	74.5%	62.7%	94.5%	86.2%	99%	84.6%	87.5%	117%
